Assay results from PubChem BioAssay.
Activity calls are given as the source filed them.

Assays:
[1] = system: PRMT1 (protein arginine N-methyltransferase 1); test: PRMT1 binders on small-molecule microarrays, primary screen, biochemical, small-molecule microarray, 635 nm fluorescence (AID 1088); conditions: small-molecule microarray binding, higher = more signal;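 further: binding of Prmt1 protein to compounds spotted on small-molecule microarray slides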
[2] = yeast growth modulation, basal conditions, primary screen, YJM789 clinical isolate, OD600, 24 h (AID 1089);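 further: growth of clinical yeast isolate S. cerevisiae YJM 789 seeded 1000 cells per well; test concentration not given here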; conditions: S. cerevisiae YJM789 growth, higher = more signal, called active from +8 up or from −8 down
[3] = fission yeast growth modulation, primary screen, strain 972, OD600, 24 h, no modulator (AID 1090);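 further: basal condition with compound alone and no growth modifier present; test concentration not given here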; conditions: S. pombe 972 growth, higher = more signal, called active from +8 up or from −8 down
[4] = S. cerevisiae growth modulation with rapamycin, primary screen, strain BY4716, OD600, 96 h (AID 1091); conditions: higher = more signal, called active from +8 up or from −8 down; further: test concentration not given here
[5] = target: Torsin-1A-interacting protein 2 (Homo sapiens) (UniProt Q8NFQ8); test: LULL1 binders on small-molecule microarray, primary screen, cell lysate, human LULL1 lysate, 635/667 nm fluorescence (AID 1092); conditions: hLULL1 lysate binding, 635 nm fluorescence, higher = more signal;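 further: probe is lysate of COS7 cells overexpressing human LULL1; score merges per-feature 667 nm fluorescence with signal-to-noise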
Torsin-1A-interacting protein 2 (Homo sapiens), sequence (Q8NFQ8 whole entry, looked up): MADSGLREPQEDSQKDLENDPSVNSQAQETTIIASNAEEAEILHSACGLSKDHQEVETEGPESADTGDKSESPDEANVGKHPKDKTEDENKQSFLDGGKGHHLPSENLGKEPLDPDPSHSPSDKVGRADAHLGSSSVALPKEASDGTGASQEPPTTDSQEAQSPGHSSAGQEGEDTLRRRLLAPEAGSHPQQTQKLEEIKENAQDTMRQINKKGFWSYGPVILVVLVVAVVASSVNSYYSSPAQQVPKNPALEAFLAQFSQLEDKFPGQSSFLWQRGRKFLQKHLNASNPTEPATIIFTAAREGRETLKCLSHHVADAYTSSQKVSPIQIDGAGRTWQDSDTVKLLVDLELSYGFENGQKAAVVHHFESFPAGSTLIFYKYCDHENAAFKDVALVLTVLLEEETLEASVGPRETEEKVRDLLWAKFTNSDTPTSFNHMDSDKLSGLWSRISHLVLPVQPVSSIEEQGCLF

[6] = E. coli growth modulation, two-sided OD650, primary screen, E. coli filamentation project, strain DRC41, 24 h (AID 1093); conditions: OD650, 24 h, higher = more signal, called active from +8 up or from −8 down;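 further: MC1000 strain lacking acrAB efflux and sulA so SOS filamentation is blocked; test concentration not given here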
[7] = small-molecule microarray binders of probe aLefty2, primary screen, biochemical, biotinylated probe, 635/667 nm fluorescence (AID 1094); conditions: higher = more signal;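 further: score merges spot fluorescence near 667 nm with spot signal-to-noise ratio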
[8] = system: Noggin (protein binding on small-molecule microarray); test: Noggin binders on small-molecule microarray, primary screen, biochemical, 635/667 nm fluorescence (AID 1095); conditions: 635 nm fluorescence, higher = more signal;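 further: score merges 667 nm feature fluorescence with signal to noise over triplicate slides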
[9] = target: Neurogenic locus notch homolog protein 3 (Homo sapiens) (UniProt Q9UM47); test: NOTCH3 binders on small-molecule microarray, primary screen, biochemical, 635/667 nm fluorescence (AID 1096); conditions: NOTCH3 binding, 635 nm fluorescence, higher = more signal
Neurogenic locus notch homolog protein 3 (Homo sapiens), sequence (Q9UM47 whole entry, looked up): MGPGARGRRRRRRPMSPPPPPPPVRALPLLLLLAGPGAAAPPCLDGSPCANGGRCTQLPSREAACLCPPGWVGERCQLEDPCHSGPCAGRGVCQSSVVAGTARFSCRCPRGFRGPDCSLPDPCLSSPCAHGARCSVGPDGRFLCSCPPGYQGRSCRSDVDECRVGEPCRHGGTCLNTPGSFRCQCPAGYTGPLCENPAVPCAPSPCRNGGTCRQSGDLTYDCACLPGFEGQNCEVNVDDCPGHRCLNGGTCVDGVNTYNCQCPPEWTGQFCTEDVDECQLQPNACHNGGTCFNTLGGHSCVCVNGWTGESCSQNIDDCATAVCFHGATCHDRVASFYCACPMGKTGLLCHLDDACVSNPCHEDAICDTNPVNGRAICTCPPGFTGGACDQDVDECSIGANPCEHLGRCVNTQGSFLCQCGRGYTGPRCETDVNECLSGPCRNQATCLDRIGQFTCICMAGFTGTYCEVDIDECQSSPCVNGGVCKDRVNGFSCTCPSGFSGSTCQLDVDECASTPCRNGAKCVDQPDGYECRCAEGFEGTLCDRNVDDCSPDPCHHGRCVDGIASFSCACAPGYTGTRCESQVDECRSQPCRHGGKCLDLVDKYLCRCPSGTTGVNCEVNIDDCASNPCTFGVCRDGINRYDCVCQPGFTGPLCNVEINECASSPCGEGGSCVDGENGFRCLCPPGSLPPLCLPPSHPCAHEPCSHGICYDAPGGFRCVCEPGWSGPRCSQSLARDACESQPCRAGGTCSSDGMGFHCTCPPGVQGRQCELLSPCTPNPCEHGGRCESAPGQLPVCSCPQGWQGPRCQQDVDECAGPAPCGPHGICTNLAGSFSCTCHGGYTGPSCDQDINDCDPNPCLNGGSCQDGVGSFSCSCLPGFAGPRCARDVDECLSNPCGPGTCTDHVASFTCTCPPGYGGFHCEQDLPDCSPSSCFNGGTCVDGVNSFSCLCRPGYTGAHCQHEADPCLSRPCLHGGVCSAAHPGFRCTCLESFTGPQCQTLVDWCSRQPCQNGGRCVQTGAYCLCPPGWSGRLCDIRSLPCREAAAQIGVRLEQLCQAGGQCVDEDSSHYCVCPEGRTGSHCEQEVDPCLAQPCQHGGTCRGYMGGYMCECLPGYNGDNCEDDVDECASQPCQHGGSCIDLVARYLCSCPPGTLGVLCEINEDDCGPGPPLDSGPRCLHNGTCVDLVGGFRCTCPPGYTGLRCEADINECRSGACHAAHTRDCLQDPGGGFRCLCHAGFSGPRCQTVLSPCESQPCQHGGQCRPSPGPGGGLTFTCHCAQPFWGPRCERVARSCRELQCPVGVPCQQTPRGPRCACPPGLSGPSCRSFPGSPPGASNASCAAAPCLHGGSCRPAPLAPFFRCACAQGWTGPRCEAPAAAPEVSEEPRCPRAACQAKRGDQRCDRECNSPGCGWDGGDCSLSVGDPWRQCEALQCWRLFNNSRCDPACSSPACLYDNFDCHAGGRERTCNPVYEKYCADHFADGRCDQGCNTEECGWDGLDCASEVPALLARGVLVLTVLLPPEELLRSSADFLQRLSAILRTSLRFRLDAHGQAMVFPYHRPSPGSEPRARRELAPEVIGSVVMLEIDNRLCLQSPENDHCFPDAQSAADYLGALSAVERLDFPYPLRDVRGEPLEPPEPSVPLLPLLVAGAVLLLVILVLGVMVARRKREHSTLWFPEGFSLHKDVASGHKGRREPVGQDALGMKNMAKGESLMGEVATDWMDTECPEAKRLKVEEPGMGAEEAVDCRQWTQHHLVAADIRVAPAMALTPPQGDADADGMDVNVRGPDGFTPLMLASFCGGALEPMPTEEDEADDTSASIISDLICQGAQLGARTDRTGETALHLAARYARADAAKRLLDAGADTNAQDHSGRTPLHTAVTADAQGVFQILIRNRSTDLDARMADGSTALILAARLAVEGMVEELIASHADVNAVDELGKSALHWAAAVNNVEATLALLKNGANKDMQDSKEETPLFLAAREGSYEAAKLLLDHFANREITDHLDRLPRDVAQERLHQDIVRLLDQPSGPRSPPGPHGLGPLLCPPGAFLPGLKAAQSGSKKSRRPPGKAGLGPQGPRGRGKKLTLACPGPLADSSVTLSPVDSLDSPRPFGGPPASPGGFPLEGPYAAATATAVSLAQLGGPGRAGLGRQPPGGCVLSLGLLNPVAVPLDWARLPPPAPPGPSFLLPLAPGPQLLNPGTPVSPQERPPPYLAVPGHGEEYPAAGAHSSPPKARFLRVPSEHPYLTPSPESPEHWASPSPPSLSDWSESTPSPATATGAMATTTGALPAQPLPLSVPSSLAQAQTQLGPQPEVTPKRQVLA

[10] = small-molecule microarray binders of probe aEGFR, primary screen, biochemical, biotinylated probe, 635/667 nm fluorescence (AID 1097); conditions: higher = more signal;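 further: probe is a biotinylated anti-EGFR antibody binding compounds printed on slides; score combines fluorescence near 667 nm and signal to noise of each spot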
[11] = system: Plasmodium falciparum Sir2 (PF13_0152, Sir2A); test: pfSir2 binders on small-molecule microarrays, primary screen, biochemical, small-molecule microarray, 635 nm fluorescence (AID 1098); conditions: small-molecule microarray binding, fluorescence 635 nm; higher = more signal;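 further: score merges spot fluorescence intensity with its signal-to-noise ratio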
[12] = small-molecule microarray binders of probe aDKK1, primary screen, biochemical, biotinylated probe, 635/667 nm fluorescence (AID 1099); conditions: higher = more signal;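 further: score merges 667nm spot fluorescence with signal to noise across triplicate slides; reference of the scale not given here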
[13] = small-molecule microarray binders of probe aCHRDL2, primary screen, biochemical, biotinylated probe, 635/667 nm fluorescence (AID 1100); conditions: higher = more signal
[14] = splicing luciferase reporter signal modulators, primary screen, spliceosome inhibition project, cell-based, HEK293, splice +/- reporter (AID 1101); conditions: luminescence, 24 h, higher = more signal, called active from +8 up or from −8 down;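 further: HEK293 cells carrying a splicing-competent luciferase reporter gene; test concentration not given here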
[15] = target: Fibroblast growth factor 10 (Homo sapiens) (UniProt O15520); test: FGF10 binders on small-molecule microarrays, primary screen, biochemical, small-molecule microarray, 635 nm fluorescence (AID 1102); conditions: FGF10 binding, fluorescence 635 nm, higher = more signal
Fibroblast growth factor 10 (Homo sapiens), sequence (O15520 whole entry, looked up): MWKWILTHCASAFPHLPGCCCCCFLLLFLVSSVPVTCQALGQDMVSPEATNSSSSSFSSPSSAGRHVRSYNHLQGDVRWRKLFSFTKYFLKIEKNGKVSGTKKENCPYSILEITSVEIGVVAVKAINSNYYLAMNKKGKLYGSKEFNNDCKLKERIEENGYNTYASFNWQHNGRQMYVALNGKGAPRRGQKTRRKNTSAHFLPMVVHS

[16] = system: glycogen synthase kinase-3 (GSK3A per assay name; protocol says GSK3B); test: GSK3 binders on small-molecule microarrays, primary screen, biochemical, small-molecule microarray, 635 nm fluorescence, GSK3A (AID 1103); conditions: small-molecule microarray binding, fluorescence 635 nm; higher = more signal; further: the record names both GSK3A and GSK3B
[17] = target: Epidermal growth factor receptor (Homo sapiens) (UniProt P00533); test: EGFR binders on small-molecule microarrays, primary screen, biochemical, small-molecule microarray, 635 nm fluorescence (AID 1104); conditions: EGFR binding, higher = more signal;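 further: score merges 667 nm emission intensity with spot signal to noise over triplicate slides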
Epidermal growth factor receptor (Homo sapiens), sequence (P00533 whole entry, looked up): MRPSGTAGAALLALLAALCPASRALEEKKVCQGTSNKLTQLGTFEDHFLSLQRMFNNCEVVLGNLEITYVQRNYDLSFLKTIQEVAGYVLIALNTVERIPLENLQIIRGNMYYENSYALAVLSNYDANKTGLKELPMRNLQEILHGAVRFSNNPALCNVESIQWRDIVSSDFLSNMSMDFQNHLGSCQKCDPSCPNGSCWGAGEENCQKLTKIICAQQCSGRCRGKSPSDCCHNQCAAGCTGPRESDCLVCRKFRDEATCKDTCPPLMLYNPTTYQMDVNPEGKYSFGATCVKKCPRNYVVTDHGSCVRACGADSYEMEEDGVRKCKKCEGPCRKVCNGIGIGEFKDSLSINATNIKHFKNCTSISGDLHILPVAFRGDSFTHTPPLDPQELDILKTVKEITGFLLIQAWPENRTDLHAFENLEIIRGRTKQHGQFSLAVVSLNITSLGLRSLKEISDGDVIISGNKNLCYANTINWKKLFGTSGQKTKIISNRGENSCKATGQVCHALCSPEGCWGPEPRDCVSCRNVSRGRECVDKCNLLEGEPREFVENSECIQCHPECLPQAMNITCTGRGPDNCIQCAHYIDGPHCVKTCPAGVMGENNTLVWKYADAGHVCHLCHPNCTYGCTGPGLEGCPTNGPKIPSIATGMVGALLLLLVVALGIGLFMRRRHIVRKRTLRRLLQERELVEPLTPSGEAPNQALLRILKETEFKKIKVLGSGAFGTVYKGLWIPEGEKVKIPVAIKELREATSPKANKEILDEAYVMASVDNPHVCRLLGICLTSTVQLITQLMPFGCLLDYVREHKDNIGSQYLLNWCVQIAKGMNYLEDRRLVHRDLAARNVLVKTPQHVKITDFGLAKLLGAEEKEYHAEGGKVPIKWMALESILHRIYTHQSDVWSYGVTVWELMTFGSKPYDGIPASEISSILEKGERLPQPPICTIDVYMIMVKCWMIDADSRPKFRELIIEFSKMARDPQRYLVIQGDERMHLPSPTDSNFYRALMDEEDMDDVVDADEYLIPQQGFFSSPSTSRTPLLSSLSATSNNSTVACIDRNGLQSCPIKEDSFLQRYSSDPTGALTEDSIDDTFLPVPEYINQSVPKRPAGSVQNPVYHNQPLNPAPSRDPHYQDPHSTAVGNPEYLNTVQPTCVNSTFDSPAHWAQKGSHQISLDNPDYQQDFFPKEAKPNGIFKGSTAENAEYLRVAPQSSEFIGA

[18] = target: Follistatin-related protein 3 (Homo sapiens) (UniProt O95633); test: FSTL3 binders on small-molecule microarrays, primary screen, biochemical, small-molecule microarray, 635 nm fluorescence (AID 1105); conditions: FSTL3 binding, higher = more signal;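 further: score merges emission near 667 nm and signal to noise per printed spot across three slides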
Follistatin-related protein 3 (Homo sapiens), sequence (O95633 whole entry, looked up): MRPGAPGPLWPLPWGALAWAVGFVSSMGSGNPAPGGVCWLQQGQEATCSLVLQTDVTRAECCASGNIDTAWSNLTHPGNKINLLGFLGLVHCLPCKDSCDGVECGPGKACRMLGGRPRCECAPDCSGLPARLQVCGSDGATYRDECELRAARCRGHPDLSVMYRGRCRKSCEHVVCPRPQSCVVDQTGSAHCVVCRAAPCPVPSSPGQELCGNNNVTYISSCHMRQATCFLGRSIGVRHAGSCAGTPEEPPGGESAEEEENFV

[19] = target: Dickkopf-related protein 1 (Homo sapiens) (UniProt O94907); test: DKK1 binders on small-molecule microarrays, primary screen, biochemical, small-molecule microarray, 635 nm fluorescence scan (AID 1106); conditions: DKK1 binding, higher = more signal;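 further: score merges emission near 667 nm with signal to noise over three replicate slides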
Dickkopf-related protein 1 (Homo sapiens), sequence (O94907 whole entry, looked up): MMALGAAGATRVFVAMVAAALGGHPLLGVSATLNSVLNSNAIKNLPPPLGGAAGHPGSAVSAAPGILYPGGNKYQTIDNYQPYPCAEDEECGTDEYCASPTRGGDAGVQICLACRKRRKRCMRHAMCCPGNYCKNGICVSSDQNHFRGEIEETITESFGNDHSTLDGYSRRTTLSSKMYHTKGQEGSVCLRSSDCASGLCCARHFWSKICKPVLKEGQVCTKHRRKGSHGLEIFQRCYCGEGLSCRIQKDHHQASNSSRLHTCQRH

[20] = system: Inhibin beta A chain (activin A); test: INHBA (activin A) binders on microarrays, primary screen, biochemical, small-molecule microarray, 635 nm fluorescence scan (AID 1107); conditions: small-molecule microarray binding, higher = more signal;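 further: mouse activin A protein probed at 4.33 µg/mL on printed slides; score merges bound-protein fluorescence near 667 nm with spot signal-to-noise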

Row | Structure (SMILES) | composite z-score [1] | z-score [2] | z-score [3] | z-score [4] | composite z-score [5] | z-score [6] | composite z-score [7] | composite z-score [8] | composite z-score [9] | composite z-score [10] | composite z-score [11] | composite z-score [12] | composite z-score [13] | z-score [14] | composite z-score [15] | composite z-score [16] | composite z-score [17] | composite z-score [18] | composite z-score [19] | composite z-score [20]
1 | CO[C@H]1O[C@H](CO)[C@@H](OC(=O)Nc2ccccc2-c2ccccc2)[C@H](OC(=O)Nc2ccccc2-c2ccccc2)[C@H]1OC(=O)Nc1ccccc1-c1ccccc1 | 1.54 | 3.06 (inactive) | 2.48 (inactive) | 10.6 (active) | 3.23 | 0.956 (inactive) | 0.115 | 0.65 | 1.08 | 0.0553 | 1.54 | 0.677 | 0.607 | -0.316 (inactive) | 1.4 | 1.35 | 0.197 | 1.36 | 0.289 | 0.628
2 | [N-]=[N+]=NCc1ccccc1C[C@@]1(C(=O)NCc2ccccc2)N=C(c2ccc(OCCCO)cc2)O[C@@H]1c1ccccc1CN=[N+]=[N-] | 1.57 | -1.34 (inactive) | 0.0392 (inactive) | 36 (active) | 3.25 | 1.16 (inactive) | 0.395 | 0.234 | 0.756 | 0.0157 | 1.39 | 1.09 | 1.06 | 0.48 (inactive) | 0.639 | 1.13 | -0.286 | -0.0894 | -0.242 | 0.123
3 | [N-]=[N+]=Nc1ccccc1[C@@H]1OC(c2ccc(OCCCO)cc2)=N[C@]1(CCS(=O)(=O)c1ccccc1)C(=O)O | 1.56 | 1.57 (inactive) | -3.97 (inactive) | -1.63 (inactive) | 3.39 | 0.777 (inactive) | -0.013 | 0.61 | 1.01 | 0.172 | 1.25 | 0.541 | 0.54 | -1.27 (inactive) | 1.11 | 1.29 | 0.452 | 1.44 | 0.227 | 1.31
4 | [N-]=[N+]=NCc1ccccc1C[C@]1(C(N)=O)N=C(c2ccc(OCCCO)cc2)O[C@H]1c1ccccc1N=[N+]=[N-] | 1.37 | 1.22 (inactive) | 1.29 (inactive) | 1.39 (inactive) | 2.84 | -0.0072 (inactive) | 0.175 | -0.433 | 0.616 | 0.268 | 0.573 | 0.911 | 1.16 | -0.288 (inactive) | 0.617 | 1 | -0.236 | 0.416 | -0.322 | 1.45
